Rows were chosen to be rich in hits. Some 19% of all compounds tested hit in one or more screens of this group.
DT40 TDP1 CPT = DT40-hTDP1 cell growth loss with CPT; AID 686979; 420,000 tested, 12% active; Potency, µM (doses to about 46.2 µM), most hits filed as inhibitors; chicken DT40 Tdp1-/-;hTDP1 cells + 20 nM CPT, ATP luminescence, 48 h; also: nearly all actives have a fitted effect of over 55% in size
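Cell growth measured by CellTiter-Glo luminescence after a minimum 48 h, 37 C compound exposure with 20 nM CPT in Tdp1-knockout DT40 cells stably expressing hTDP1, seeded 400/well; qHTS titration format.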
HT1080 IDH1KD tx = toxicity to HT-1080 IDH1 knockdown cells (counter line). HT-1080 IDH1 knockdown viability, ATP luminescence, 48 h. Potency, µM (doses to about 46.1 µM), most hits filed as cytotoxic. 360,000 tested, 2% active. AID 686971
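Cytotoxicity counter-line: IDH1KD HT-1080, 48 h, CellTiter-Glo. Curves classed by r2, magnitude and activity.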
IL1B secr inh = inflammasome signaling inhibition, IL-1 beta readout; activity change, % at 57.5 µM; THP-1 LPS/ATP IL-1B secretion, AlphaLISA, 16 h; active compounds read low; 360,000 tested, 4.7% active; in the data active = activity change below about -50%; inconclusive = mostly about -30% to -49%
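Secreted IL-1B measured by AlphaLISA bead assay after 16 h compound exposure of THP-1 cells; compounds (final up to 57.5 uM) added 1 h before LPS (250 ng/mL) and ATP (1.25 mM) stimulation; lower signal means less secretion.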
HT1080-NT tox = kills 2HG-producing HT-1080-NT fibrosarcoma cells | HT-1080-NT fibrosarcoma viability, CellTiter-Glo ATP luminescence, 48 h | Potency, µM (titrated, usually from 46.1 µM), most hits filed as cytotoxic | 360,000 tested, 1.6% active;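 also: NT is the 2HG producing partner of a matched IDH1 knockdown line; nearly all actives have a fitted effect of over 55% in size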
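A 48-hour cytotoxicity screen used HT-1080-NT cells plated 2 hours before compound delivery. ATP-based CellTiter-Glo luminescence measured viability, normalized to DMSO and no-cell controls.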
TDP1 cell noCPT = qHTS for Inhibitors of human tyrosyl-DNA phosphodiesterase 1 (TDP1): qHTS in cells in absence of CPT; DT40 Tdp1-/- hTDP1 cells, no CPT, ATP luminescence, 48 h; 420,000 tested, 15% active; Potency, µM (top dose mostly 46.2 µM), hits mostly inhibitors; AID 686978, 2013; also: nearly all actives have a fitted effect of over 55% in size
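A cellular qHTS used chicken DT40 cells lacking endogenous Tdp1 but carrying stably transfected human TDP1. Compounds were applied without camptothecin, and cell growth kinetics were judged by ATP-dependent luminescence after ≥48 hr.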
Each line names hits and unclear results; the compound was inactive in the other large screens; ! = not active in a repeat. Unless noted, calls follow the shape of the dose curve; as a rule, active = well fitted curve in the direction sought with a large enough effect; inconclusive = small, poorly fitted or top-dose-only effect, or another doubt; inactive = no such curve, though single readings can be large; an effect the other way counts as inactive or inconclusive.

O=C1CCCN1CCC1CCN(C2CC(=O)N(c3ccc(F)cc3)C2=O)CC1 (stereo unspecified)	DT40 TDP1 CPT 18µM, TDP1 cell noCPT 21µM
COc1ccc(NC(=O)C(C2CC2)n2c(=O)c(-c3cc4ccccc4[nH]3)nc3ccccc32)cc1 (stereo unspecified)	DT40 TDP1 CPT 29µM, HT1080 IDH1KD tx 15µM, IL1B secr inh inconclusive, HT1080-NT tox inconclusive, TDP1 cell noCPT inconclusive
Nc1cc(=O)[nH]c(=O)n1CCCc1ccccc1	none
Cc1cnc(C(=O)Nc2ccc(F)cc2)cn1	none
COc1ccc(F)cc1C(=O)C1CCCN(Cc2cccn2-c2ccccn2)C1 (stereo unspecified)	DT40 TDP1 CPT inconclusive, HT1080 IDH1KD tx inconclusive, HT1080-NT tox inconclusive, TDP1 cell noCPT 16.4µM
C[c-]1[c-](C)[c-](C)[c-](C)[c-]1C.[Fe].c1cc2nccc(N3CCCC3)[c-]2c1 (stereo unspecified)	DT40 TDP1 CPT 8.2µM!, TDP1 cell noCPT 6.51µM
CC(/C=N/Nc1ccc2nncn2n1)=C\c1ccccc1	DT40 TDP1 CPT inconclusive, TDP1 cell noCPT inconclusive
Cc1cc(NC(=O)c2cc3n(n2)C(C(F)(F)F)CC(c2ccc(Cl)c(Cl)c2)N3)no1 (stereo unspecified)	DT40 TDP1 CPT inconclusive, TDP1 cell noCPT 20.6µM
CCOCCCn1c(SCC(=O)Nc2ccccc2)nc2ccccc2c1=O	DT40 TDP1 CPT inconclusive, TDP1 cell noCPT inconclusive
Cc1cc(C)c2cc3c(N)c(C(=O)N4CCOCC4)sc3nc2c1	IL1B secr inh -76, TDP1 cell noCPT inconclusive
CN1CCN(c2ccc(CNC(=O)C3Cc4c(-c5ccccc5Oc5ccccc5)ccnc4O3)cc2)CC1 (stereo unspecified)	DT40 TDP1 CPT inconclusive, HT1080 IDH1KD tx 21µM, IL1B secr inh inconclusive, HT1080-NT tox inconclusive, TDP1 cell noCPT inconclusive
COc1ccc(CC(=O)NNS(=O)(=O)c2ccc([N+](=O)[O-])cc2)cc1OC	none
COc1ccc(S(=O)(=O)N2CC(C)N(C(=O)N3CCOCC3)C2)cc1 (stereo unspecified)	none
CCCCn1nc2cc(C(=O)NCc3ccc(OC(F)(F)F)cc3)ccc2c1OC	none
COC(=O)c1sccc1NC(=O)CSc1ccccc1NS(=O)(=O)c1ccc(F)cc1	none
COc1ccc(-c2cc(C(=O)N3CCN(c4ccccc4)CC3)no2)cc1	DT40 TDP1 CPT 18.4µM!, HT1080 IDH1KD tx inconclusive, IL1B secr inh -52.6, TDP1 cell noCPT 20.6µM!
O=C(NNS(=O)(=O)c1ccccc1[N+](=O)[O-])c1cccc([N+](=O)[O-])c1	TDP1 cell noCPT inconclusive
Cc1cccc(NC(=O)c2cccc(Cn3cc(Br)c([N+](=O)[O-])n3)c2)c1C	DT40 TDP1 CPT inconclusive, IL1B secr inh inconclusive, TDP1 cell noCPT 21µM
CC(C)C[C@@H](CN1CCC[C@H]1CN1C(=O)C(=O)NC[C@@H]1Cc1ccccc1)N1C[C@H](Cc2ccccc2)N(CC2CCCCCC2)C(=O)C1=O	DT40 TDP1 CPT 18µM, HT1080 IDH1KD tx inconclusive, IL1B secr inh -80, TDP1 cell noCPT inconclusive
O=C(CCCCn1c(=O)c2ccccc2n(Cc2ccccc2F)c1=O)NCc1ccc2c(c1)OCO2	TDP1 cell noCPT inconclusive (no result: HT1080 IDH1KD tx, IL1B secr inh, HT1080-NT tox)
CC(=O)Nc1ccc(S(=O)(=O)NC2(C(F)(F)F)N=C(c3ccccc3)NC2=O)cc1 (stereo unspecified)	none
CCOC(=O)C1=CCC(c2ccccc2)N(S(=O)(=O)c2ccccc2C)C1 (stereo unspecified)	DT40 TDP1 CPT inconclusive, TDP1 cell noCPT 23.1µM
CN(C)c1ccc(C=O)cc1	none (no result: HT1080 IDH1KD tx, IL1B secr inh, HT1080-NT tox)
Cc1ccccc1-c1cc2nc(NCCCN(C)C)n(C)c(=O)c2s1	DT40 TDP1 CPT inconclusive, HT1080 IDH1KD tx inconclusive, IL1B secr inh -81, HT1080-NT tox inconclusive, TDP1 cell noCPT inconclusive
O=C(NC1(C(F)(F)F)C(=O)Nc2c1c(=O)[nH]c(=O)n2CCc1ccccc1)c1ccc(Cl)cc1 (stereo unspecified)	none (no result: HT1080 IDH1KD tx, IL1B secr inh, HT1080-NT tox)
CC(=O)N/N=C/c1cc(C(C)(C)C)cc(/C=N/NC(C)=O)c1O	HT1080 IDH1KD tx inconclusive, TDP1 cell noCPT 26µM
CC1CCCN(c2nc(-c3ccccc3O)nc3ccccc23)C1 (stereo unspecified)	TDP1 cell noCPT inconclusive (no result: HT1080 IDH1KD tx, IL1B secr inh, HT1080-NT tox)
CCc1cc(=O)oc2c3c(cc(OCC(=O)NCc4cccnc4)c12)OC(C)(C)CC3	DT40 TDP1 CPT inconclusive, TDP1 cell noCPT 20.6µM
O=C(O)COc1ccc(/C=N/n2c(COc3ccccc3)nc3ccccc3c2=O)cc1	TDP1 cell noCPT inconclusive
O=S(=O)(Nc1ccc(C(O)(C(F)(F)F)C(F)(F)F)cc1)c1cccc2cccnc12	DT40 TDP1 CPT 16µM, HT1080 IDH1KD tx inconclusive, HT1080-NT tox inconclusive, TDP1 cell noCPT 23µM
CC1=CC(C)[C@@H]2COC(c3ccc(O)cc3)[C@H]1C2C (stereo partly specified)	DT40 TDP1 CPT inconclusive, TDP1 cell noCPT inconclusive
CCn1c(=O)c2cc(C(=O)Nc3ccc(OC)cc3OC)sc2c2ccccc21	none
CCOC(=O)/C=C1\CN(Cc2cc(OC)c(OC)c(OC)c2)S(=O)(=O)c2ccccc21	DT40 TDP1 CPT 10µM, HT1080-NT tox inconclusive, TDP1 cell noCPT 6.5µM
COCc1nc2ccccc2n1Cc1c(F)cccc1Cl	DT40 TDP1 CPT 18µM, TDP1 cell noCPT 13µM
COc1ccc(C(=O)NCCn2cc(SCC(=O)NCc3ccco3)c3ccccc32)cc1	DT40 TDP1 CPT 7.31µM, HT1080 IDH1KD tx inconclusive, TDP1 cell noCPT 5.8µM
CCc1cnc2c(c1SCC(=O)NCc1ccccc1)c(=O)n(C)c(=O)n2C	DT40 TDP1 CPT 11.6µM, TDP1 cell noCPT inconclusive (no result: HT1080 IDH1KD tx, IL1B secr inh, HT1080-NT tox)
CCOC(=O)N1CCN(C(=O)c2cc(COc3c(F)cccc3F)on2)CC1	DT40 TDP1 CPT inconclusive, TDP1 cell noCPT inconclusive
CN1CCN(c2ccc(NC(=S)NC(=O)c3cccc4ccccc34)cc2)CC1	DT40 TDP1 CPT 23.1µM, IL1B secr inh -100.1, HT1080-NT tox inconclusive, TDP1 cell noCPT 11.6µM
COc1ccccc1N1CCN(C(=O)c2cc3c(C)nc4ccccc4c3o2)CC1	DT40 TDP1 CPT 6.5µM, HT1080-NT tox inconclusive, TDP1 cell noCPT 4.1µM
OC(c1ccc(F)c(F)c1)c1nc(-c2cccc(F)c2)cs1 (stereo unspecified)	DT40 TDP1 CPT 15µM, HT1080 IDH1KD tx inconclusive, HT1080-NT tox inconclusive, TDP1 cell noCPT inconclusive
CN1CCN(C(=O)c2ccc3c(c2)N(Cc2ccc(Cl)cc2)C(=O)c2ccccc2S3(=O)=O)CC1	TDP1 cell noCPT inconclusive (no result: HT1080 IDH1KD tx, IL1B secr inh, HT1080-NT tox)
CCCCCc1ccc(-c2cn(Cc3ccc4c(c3)C(=O)c3ccccc3C4=O)nn2)cc1	none (no result: HT1080 IDH1KD tx, IL1B secr inh, HT1080-NT tox)
Cc1cc(C)cc(NC(=O)C2CCCN(c3nnc(-n4c(C)ccc4C)s3)C2)c1 (stereo unspecified)	DT40 TDP1 CPT 26µM, TDP1 cell noCPT inconclusive (no result: HT1080 IDH1KD tx, IL1B secr inh, HT1080-NT tox)
CN1CCCN(Cc2nc(-c3cccc(C(F)(F)F)c3)no2)CC1	DT40 TDP1 CPT inconclusive, TDP1 cell noCPT 16µM
COc1ccc(C(C(=O)NC2CCCC2)N(C(=O)c2snc(-c3ccc(F)cc3)c2N)c2ccc(F)cc2)cc1 (stereo unspecified)	DT40 TDP1 CPT 9.2µM, HT1080 IDH1KD tx inconclusive, HT1080-NT tox inconclusive, TDP1 cell noCPT 14.6µM
